Test system: Vero E6 infected with SARS-CoV-2
Assay: inhibition of SARS-CoV-2 cytopathic effect; higher = more antiviral protection, active = above 15
Conditions: 48 h

Measured: inhibition of SARS-CoV-2 cytopathic effect

O[C@H]1[C@H](O)[C@@H](O)[C@H](O)[C@@H](O)[C@H]1O [inositol]
inactive: 1 nM -0.68% | 8.33 nM 0.73% | 100 nM -1.55% | 833.33 nM 1.69% | 10000 nM 2.84%

O=C(CCCCCCCn1cc(-c2cccnc2)nn1)Nc1ccccc1-c1ccccc1
inactive: 1 nM 0.38% | 8.33 nM -1.7% | 100 nM -14.1% | 833.33 nM -14.7% | 10000 nM -12.8%

O=C(N[C@H](CO)[C@H](O)c1ccc([N+](=O)[O-])cc1)C(Cl)Cl [chloramphenicol]
inactive: 1 nM 0.28% | 8.33 nM -0.6% | 100 nM -1.23% | 833.33 nM 0.21% | 10000 nM -3.04%

NC(=O)N/N=C/c1ccc(Oc2ccc(F)cc2)cc1
inactive: 1 nM -1.46% | 8.33 nM -1.91% | 100 nM -0.81% | 833.33 nM 1.11% | 10000 nM 3.26%

CCN(CC)CCOC(=O)C(c1ccccc1)C1CCCCC1 (stereo not given) [drofenine]
inactive: 1 nM -1.59% | 8.33 nM 1.9% | 100 nM -1.61% | 833.33 nM -1.42% | 10000 nM 1.22%

O=c1c(-n2ccnn2)c[nH]n1-c1cc(N2CCOCC2)ncn1 [molidustat]
inactive: 1 nM 1.15% | 8.33 nM -0.02% | 100 nM -0.4% | 833.33 nM 3.64% | 10000 nM 2.32%

CNC(C)(C)Cc1ccccc1 [mephentermine]
inactive: 1 nM -6.95% | 8.33 nM -4.1% | 100 nM -6.2% | 833.33 nM -3.76% | 10000 nM 2.65%

Nc1nc(F)nc2c1ncn2[C@@H]1O[C@H](CO)[C@@H](O)[C@@H]1O [fludarabine]
inactive: 1 nM -1.26% | 8.33 nM -3.11% | 100 nM -2.43% | 833.33 nM 1.66% | 10000 nM -0.43%

CCOCCn1c(N2CCCN(C)CC2)nc2ccccc21 [emedastine]
inactive: 1 nM -2.21% | 8.33 nM 0.36% | 100 nM -2.49% | 833.33 nM 1.46% | 10000 nM -0.01%

CCOC(=O)NNc1nncc2ccccc12 [todralazine]
inactive: 1 nM 2.18% | 8.33 nM 1.04% | 100 nM 0.33% | 833.33 nM 0.99% | 10000 nM -0.55%

Cc1cccc(C)c1OCC(=O)N[C@@H](Cc1ccccc1)[C@@H](O)C[C@H](Cc1ccccc1)NC(=O)[C@H](C(C)C)N1CCCNC1=O [lopinavir]
inactive: 1 nM 1.3% | 8.33 nM 1% | 100 nM 1.43% | 833.33 nM 0.57% | 10000 nM 12.6%

COc1ccc(C(=O)N2CCCC2=O)cc1 [aniracetam]
inactive: 1 nM 0.63% | 8.33 nM 0.43% | 100 nM 0.75% | 833.33 nM 0.1% | 10000 nM 0.6%

CCCCC(CC)CNC(=N)NC(=N)NCCCCCCNC(=N)NC(=N)NCC(CC)CCCC (stereo not given) [alexidine]
inactive: 1 nM -2.11% | 8.33 nM 4.36% | 100 nM 2.23% | 833.33 nM -6.06% | 10000 nM -18.2%

CCN1C[C@H](C)n2c(c(O)c3c(=O)n(Cc4ccc(F)c(Cl)c4)nc(C(=O)NC)c32)C1=O
inactive: 1 nM -0.8% | 8.33 nM 0.13% | 100 nM -1.06% | 833.33 nM 0.69% | 10000 nM -2.34%

CC(=N)NCc1cccc(CN)c1
inactive: 1 nM 0.8% | 8.33 nM -0.79% | 100 nM -0.18% | 833.33 nM 1.65% | 10000 nM 0.53%

CN[C@@H]1[C@H](O[C@H]2[C@H](O[C@H]3[C@H](O)[C@@H](O)[C@H](NC(=N)N)[C@@H](O)[C@@H]3NC(=N)N)O[C@@H](C)[C@]2(O)CO)O[C@@H](CO)[C@H](O)[C@H]1O [dihydrostreptomycin]
inactive: 1 nM 0.2% | 8.33 nM -0.04% | 100 nM -0.21% | 833.33 nM 0.85% | 10000 nM -0.41%

CN1[C@@H]2CC[C@H]1C[C@@H](OC(=O)C(CO)c1ccccc1)C2 (stereo not given in full)
inactive: 1 nM -2.22% | 8.33 nM -2.93% | 100 nM 1.96% | 833.33 nM 0.7% | 10000 nM 0.64%

O=c1cc(N2CCOCC2)oc2c(-c3ccccc3)cccc12
inactive: 1 nM -0.31% | 8.33 nM 1.39% | 100 nM 0.59% | 833.33 nM -1.92% | 10000 nM -5.7%

N#C/C(=C\c1ccc(O)c(O)c1)C(=O)NCCCCc1ccccc1
inactive: 1 nM 0.51% | 8.33 nM 1.37% | 100 nM 1.91% | 833.33 nM 0.14% | 10000 nM -0.03%
